For 62 compounds, cytotoxicity call results are on record in the antibiotic and cytotoxicity screens of Wong et al. (2023).

Screen size: about 39,000 compounds; about 3,300 (8.5%) were called active. The sample as a whole holds a higher share of actives than the screen did.

The subject of the test is HepG2. As to the kind of experiment: cytotoxicity call (relative viability < 0.9). The note with it: 10 µM.
Turning to `C[C@H](CO)N1C[C@H](C)[C@H](CN(C)Cc2ccc(C(=O)Nc3ccccc3N)cc2)Oc2c(NC(=O)c3nc4ccccc4s3)cccc2C1=O`, the cytotoxicity call is “inactive”.
Next, `CCOP(=O)(CC(=O)O[C@H]1[C@@H]2OC(=O)[C@@H](Cc3ccc4ccccc4c3)C/C=C\C[C@H](Cc3ccc4ccccc4c3)C(=O)O[C@H]2[C@@H](OC)O[C@@H]1COC(=O)NCCCCCC(=O)NO)OCC`: “inactive”; `Nc1ncnc2c1ncn2[C@@H]1O[C@H](CSCC[C@H](N)C(=O)O)[C@@H](O)[C@H]1O`: “inactive”.
Take `C[C@H](CO)N1C[C@H](C)[C@@H](CN(C)Cc2ccc(-c3ccccc3)cc2)Oc2ccc(NC(=O)Nc3ccc4c(c3)OCO4)cc2CC1=O`: the cytotoxicity call is “inactive”.
Next, `C[C@@H]1CN([C@H](C)CO)C(=O)c2cc(NS(=O)(=O)c3cccs3)ccc2O[C@H]1CN(C)S(=O)(=O)c1ccc(F)cc1`: “inactive”.
Then `Cc1cc(C(=O)Nc2cccc3c2O[C@H](CN(C)Cc2ccc4c(c2)OCO4)[C@@H](C)CN([C@H](C)CO)C3=O)n(C)n1`, with “inactive”.
Then `C[C@@H]1CN([C@@H](C)CO)S(=O)(=O)c2ccc(Br)cc2O[C@H]1CN(C)C(=O)c1ccccc1`, with “inactive”.
As to `O=C(C[C@@H]1C[C@H]2c3cc(NS(=O)(=O)c4ccc(F)cc4)ccc3O[C@H]2[C@@H](CO)O1)N1CCOCC1`, the cytotoxicity call is “inactive”.
Take `COc1ccc(NC(=O)Nc2ccc3c(c2)C(=O)N([C@@H](C)CO)C[C@H](C)[C@H](CN(C)Cc2ccc(-c4ccccc4)cc2)O3)cc1`: the cytotoxicity call was “inactive”.
With `COCC(=O)Nc1ccc2c(c1)C(=O)N(C)[C@H]1CC[C@@H](CC(=O)NC3Cc4ccccc4C3)O[C@@H]1CO2`, the cytotoxicity call was “inactive”.
As to `C[C@H]1CCCCO[C@H](CN(C)Cc2ccc(C(F)(F)F)cc2)[C@@H](C)CN([C@@H](C)CO)C(=O)c2cc(NC(=O)Nc3ccc4c(c3)OCO4)ccc2O1`, the cytotoxicity call was “active”.
Next, `COC(=O)[C@@H](Cc1ccc(-n2cc(COc3ccccc3/C=C(C)/C=C/C(=O)NO)nn2)cc1)N1CC2=C[C@H](C3CC3)n3c(=O)n(C)c(=O)n3[C@@H]2[C@H]1[C@H](O)Cc1ccccc1`: “inactive”.
Next, `O=C(C[C@H]1CC[C@@H]2[C@H](COC[C@@H](O)CN2C(=O)Nc2cc(Cl)cc(Cl)c2)O1)N1CCOCC1`: “inactive”.
Then `C[C@H]1CN([C@@H](C)CO)C(=O)c2cc(C#Cc3cccc(F)c3)cnc2O[C@@H]1CN(C)CC1CCOCC1`, with “inactive”; and `COCC#Cc1ccc2c(c1)O[C@H](CN(C)Cc1ccc(F)cc1)[C@H](C)CN([C@@H](C)CO)S2(=O)=O`, with “inactive”.
On to `C[C@@H]1CCCCO[C@H](CN(C)Cc2ccccc2)[C@H](C)CN([C@@H](C)CO)C(=O)c2cc(NS(=O)(=O)c3ccc(Cl)cc3)ccc2O1`, for which the cytotoxicity call was “active”.
Next, `C[C@@H]1CN([C@@H](C)CO)C(=O)c2cccc(NC(=O)c3cnccn3)c2O[C@H]1CN(C)S(=O)(=O)c1cccs1`: “inactive”; `C[C@H](CO)N1C[C@H](C)[C@@H](CN(C)C(=O)Nc2ccc(F)cc2)OCCCC[C@H](C)Oc2ccc(NC(=O)NC3CCCCC3)cc2C1=O`: “inactive”; `C[C@@](Cc1ccc(O)c(O)c1)(NN)C(=O)O`: “active”.
Next, `C[C@@H]1CN([C@@H](C)CO)C(=O)c2cc(N(C)C)ccc2O[C@@H](C)CCCCO[C@@H]1CN(C)S(=O)(=O)c1cn(C)cn1`: “inactive”; `O=C(C[C@H]1C[C@@H]2c3cc(NC(=O)c4ccc5c(c4)OCO5)ccc3O[C@@H]2[C@@H](CO)O1)NCc1ccc(Oc2ccccc2)cc1`: “active”; `C[C@@H]1CN([C@@H](C)CO)C(=O)Cc2cc(NC(=O)Nc3cccc4ccccc34)ccc2O[C@H]1CN(C)Cc1ccc(C(F)(F)F)cc1`: “inactive”.
Turning to `COCC#Cc1cnc2c(c1)C(=O)N([C@@H](C)CO)C[C@H](C)[C@@H](CN(C)S(=O)(=O)c1cn(C)cn1)O2`, the cytotoxicity call was “active”.
Then `CC(C)NC(=O)N(C)C[C@@H]1OCCCC[C@@H](C)Oc2ccc(NC(=O)Nc3ccc(F)cc3)cc2C(=O)N([C@H](C)CO)C[C@H]1C`, with “inactive”.
Next, `O=C(C[C@H]1CC[C@H]2[C@@H](COC[C@@H](O)CN2S(=O)(=O)c2cccc(F)c2)O1)NCCCN1CCOCC1`: “inactive”; `COc1ccc(S(=O)(=O)N(C)C[C@H]2OCCCC[C@H](C)Oc3ccc(NS(=O)(=O)c4cn(C)cn4)cc3C(=O)N([C@@H](C)CO)C[C@H]2C)cc1`: “inactive”.
With `Nc1nc(=O)c2ncn([C@@H]3O[C@H](CO)[C@@H](O)[C@H]3O)c2[nH]1`, the cytotoxicity call is “inactive”.
With `Cc1ccc(S(=O)(=O)Nc2ccc3c(c2)C(=O)N([C@H](C)CO)C[C@H](C)[C@H](CN(C)C(=O)Nc2ccc(C(F)(F)F)cc2)OCCCC[C@H](C)O3)cc1`, the cytotoxicity call is “active”.
Next, `C[C@H]1CN([C@@H](C)CO)C(=O)Cc2cc(NC(=O)Cc3cn(C)c4ccccc34)ccc2O[C@@H]1CN(C)C`: “inactive”; `COCC(=O)N1C[C@@H](C)[C@H](OC)CN(C)C(=O)c2cc(NC(=O)c3ccc(F)cc3)ccc2OC[C@@H]1C`: “inactive”; `COc1ccc2c3c([nH]c2c1)[C@H](CO)N(C[C@]13CCN(CCc2ccccc2)CC1)C(=O)CN1CCOCC1`: “inactive”.
Then `[N-]=[N+]=NCc1ccccc1C[C@]1(C(=O)NCc2ccccc2)N=C(c2ccc(OCCCO)cc2)O[C@H]1c1ccccc1`, with “active”; and `C[C@H](CO)N1C[C@H](C)[C@@H](CN(C)S(=O)(=O)c2cccs2)Oc2ccc(NS(=O)(=O)c3cccs3)cc2CC1=O`, with “active”; and `C[C@@H]1CN([C@H](C)CO)C(=O)c2cc(NC(=O)Nc3ccc(F)cc3)ccc2O[C@@H](C)CCCCO[C@H]1CN(C)C(=O)Nc1ccccc1`, with “inactive”.
`C[C@H]1CN([C@@H](C)CO)C(=O)c2c(c3ccccc3n2C)-c2ccccc2CO[C@@H]1CN(C)CC1CCCCC1`: the cytotoxicity call was “active”.
Next, `Cc1cn([C@@H]2C[C@H](O)[C@@H](CO)O2)c(=O)[nH]c1=O`: “inactive”; `COc1ccc(CN(C)C[C@H]2OCCCC[C@H](C)Oc3ccc(NS(=O)(=O)c4ccc(Cl)cc4)cc3C(=O)N([C@H](C)CO)C[C@@H]2C)cc1`: “inactive”; `COCCNC(=O)C[C@@H]1CC[C@H]2[C@@H](COC[C@@H](O)CN2S(=O)(=O)c2ccccc2C)O1`: “inactive”.
Then `O=C(N[C@@H](c1ccc2c(c1)OCO2)c1ccccn1)C1CCN(CCOc2ccc(Cl)cc2Cl)CC1`, with “inactive”.
Then `COc1ccc(CN(C)C[C@H]2OCCCC[C@@H](C)Oc3ccc(NC(=O)c4ccncc4)cc3C(=O)N([C@@H](C)CO)C[C@@H]2C)cc1`, with “inactive”; and `C[C@H]1CCCCO[C@@H](CN(C)Cc2ccc(C(F)(F)F)cc2)[C@@H](C)CN([C@@H](C)CO)C(=O)c2cc(NS(=O)(=O)c3ccc(F)cc3)ccc2O1`, with “inactive”.
As for `C[C@H](CO)N1C[C@H](C)[C@@H](CN(C)C(=O)Nc2ccccc2C(F)(F)F)OCc2ccccc2-c2c(n(C)c3ccccc23)C1=O`, the cytotoxicity call was “active”.
Then `C[C@@H]1CN([C@@H](C)CO)C(=O)c2cccc(NC(=O)C3CCCCC3)c2O[C@@H]1CN(C)S(=O)(=O)c1cn(C)cn1`, with “inactive”; and `COc1ccc(S(=O)(=O)Nc2ccc3c(c2)C(=O)N([C@H](C)CO)C[C@@H](C)[C@@H](CN(C)S(=O)(=O)c2ccc(OC)cc2)O3)cc1`, with “inactive”.
Then `C[C@@H]1CN([C@H](C)CO)C(=O)c2cc(NC(=O)NC3CCCCC3)ccc2O[C@@H](C)CCCCO[C@@H]1CN(C)C(=O)Nc1ccc(F)cc1`, with “inactive”.
Then `Cc1ccc(S(=O)(=O)N[C@H]2CC[C@H](CC(=O)N3CCC(Cc4ccccc4)CC3)O[C@@H]2CO)cc1`, with “inactive”; and `O=C(C[C@H]1CC[C@@H]2NC[C@@H](O)COC[C@H]2O1)NCCN1CCCCC1`, with “inactive”.
Consider `C=C(C)[C@]1(O)OC(=O)C=C1OC`, for which the cytotoxicity call is “inactive”.
Take `C[C@H](CO)N1C[C@H](C)[C@@H](CN(C)Cc2ccc3c(c2)OCO3)OCCCC[C@H](C)Oc2ccc(NC(=O)Nc3cccc4ccccc34)cc2C1=O`: the cytotoxicity call is “inactive”.
Next, `COc1ccc(S(=O)(=O)N(C)C[C@H]2Oc3ccc(NS(=O)(=O)c4c(C)noc4C)cc3CC(=O)N([C@H](C)CO)C[C@@H]2C)cc1`: “inactive”.
Then `COc1ccc(C#Cc2ccc3c(c2)[C@]2(C(=O)N3)[C@H](C(=O)N3CCN(c4ncccn4)CC3)[C@H]3C(=O)O[C@H](c4ccccc4)[C@H](c4ccccc4)N3[C@@H]2c2ccccc2OCCO)cc1`, with “inactive”; and `C[C@@H]1CCCCO[C@@H](CN(C)C)[C@H](C)CN([C@H](C)CO)C(=O)c2cc(NC(=O)Nc3ccc(C(F)(F)F)cc3)ccc2O1`, with “inactive”; and `C[C@H]1CN([C@@H](C)CO)C(=O)c2cccc(NC(=O)Nc3ccc(C(F)(F)F)cc3)c2O[C@H]1CN(C)C(=O)Nc1ccc(F)cc1`, with “active”.
Then `C[C@H]1CN([C@@H](C)CO)C(=O)CCCn2nncc2CO[C@H]1CN(C)S(=O)(=O)c1ccc(Cl)cc1`, with “active”.
As for `COc1ccc(CN(C)C[C@@H]2OCCCC[C@H](C)Oc3ccc(NC(=O)Nc4ccccc4)cc3C(=O)N([C@H](C)CO)C[C@H]2C)cc1`, the cytotoxicity call was “inactive”.
Then `C[C@@H]1CN([C@@H](C)CO)C(=O)c2cccc(NC(=O)Nc3ccccc3)c2O[C@@H]1CN(C)S(=O)(=O)c1cn(C)cn1`, with “inactive”.
With `CC(CO)(CO)NS(=O)(=O)c1ccccc1`, the cytotoxicity call was “inactive”.
Then `COc1ccc(NC(=O)N(C)C[C@H]2OCCCC[C@H](C)Oc3ccc(NC(=O)CCC(F)(F)F)cc3C(=O)N([C@@H](C)CO)C[C@@H]2C)cc1`, with “inactive”.
For the compound `C[C@H](CO)N1C[C@H](C)[C@H](CN(C)C(=O)Nc2ccccc2)Oc2c(NC(=O)c3ccc(-c4nccs4)cc3)cccc2C1=O`, the cytotoxicity call was “inactive”.
Then `COc1ccc([C@H]([C@@H](O)Cc2ccccc2)N(CC#C[C@@H](O)c2ccccc2)[C@@H](Cc2ccccc2)C(OC)OC)cc1`, with “inactive”; and `CC(=O)O[C@H]1CC[C@]2(C)[C@H]3CC[C@@]4(C)[C@H](c5ccoc5)OC(=O)[C@H]5O[C@]54[C@]3(C)[C@H](OC(C)=O)C[C@H]2C1(C)C`, with “inactive”.
Then `COc1ccc(NC(=O)N(C)C[C@H]2OCCCC[C@@H](C)Oc3ccc(NC(=O)Cc4ccccc4)cc3C(=O)N([C@H](C)CO)C[C@@H]2C)cc1`, with “inactive”.
